Laboratory results taken from PubChem BioAssay (EPA / NIEHS).
Values joined by “and” are separate entries in the source; they are usually repeats but may differ in a detail not shown here. Identical values can stand only once. Inconclusive results are not listed. Active and inactive are the calls of the source. Rule for the calls: active = hit-call score of the fitted dose curve at least 0.9, where 1 is the maximum; inconclusive = response in the unintended direction; inactive = score below 0.9.

target: rabbit Imidazoline 2 Central (I2C), CKB (gene 100009085) (UniProt P00567); assay: NVS_ENZ_rabI2C: NovaScreen (NVS) Enzymatic Assay for rabbit Imidazoline 2 Central (I2C) (AID 2283228)
Experimental: NVS_ENZ_rabI2C is a biochemical, single-readout assay that uses extracted gene-proteins from Rabbit brain membranes in a tissue-based cell-free assay. Measurements were taken 1.5 hours after chemical dosing in a 48-well plate.NVS_ENZ_rabI2C is one of one assay component(s) measured or calculated from the NVS_ENZ_rabI2C assay. It is designed to make measurements of enzyme activity, a form of enzyme reporter, as detected with scintillation counting signals by Filter-based radiodetection technology.Data from the assay component NVS_ENZ_rabI2C was analyzed into 1 assay endpoint. This assay endpoint, NVS_ENZ_rabI2C, was analyzed in the positive analysis fitting direction relative to DMSO as the negative control and baseline of activity. Using a type of enzyme reporter, loss-of-signal activity can be used to understand changes in the enzymatic activity as they relate to the gene CKB. Furthermore, this assay endpoint can be referred to as a primary readout, because this assay has produced multiple assay endpoints where this one serves a enzymatic activity function. To generalize the intended target to other relatable targets, this assay endpoint is annotated to the oxidoreductase intended target family, where the subfamily is imidazoline receptor.
Binding assays used specific radioligands (tritiated, iodinated) with non-radioactive competitive displacement ligands in agonist or antagonist protocols (as indicated) and various reference compounds and inhibitors to titrate specific binding to receptors and transporters. Most enzyme assays (CYPs, kinases, phosphatases, proteases, HDACs) used recombinant protein and specific substrates (fluorescence mostly, some colorimetric and radioactive) and inhibitors, followed by a biochemical separation of substrate and product. All assays for the biochemical HTS were initially run in duplicate at a single concentration (10 uM for CYP450 assays and 25 uM for all others). Assay-chemical combinations meeting a pre-defined threshold (e.g., 30% inhibition and other criteria defined below) were then run in singleton concentration-response format with maximum concentration of 20 uM for CYPs and 50 uM for all others. Each assay was run with positive and negative controls, and concurrent controls on every plate. The follow-up (secondary) screen tested active chemical-pairs in concentration series, as well as a few additional assays not tested in the primary screen, some selected negative inactives, and several cases re-run in the concentration series for confirmatory purposes.

Chain of rabbit Imidazoline 2 Central (I2C), CKB (gene 100009085) (P00567 whole entry, looked up): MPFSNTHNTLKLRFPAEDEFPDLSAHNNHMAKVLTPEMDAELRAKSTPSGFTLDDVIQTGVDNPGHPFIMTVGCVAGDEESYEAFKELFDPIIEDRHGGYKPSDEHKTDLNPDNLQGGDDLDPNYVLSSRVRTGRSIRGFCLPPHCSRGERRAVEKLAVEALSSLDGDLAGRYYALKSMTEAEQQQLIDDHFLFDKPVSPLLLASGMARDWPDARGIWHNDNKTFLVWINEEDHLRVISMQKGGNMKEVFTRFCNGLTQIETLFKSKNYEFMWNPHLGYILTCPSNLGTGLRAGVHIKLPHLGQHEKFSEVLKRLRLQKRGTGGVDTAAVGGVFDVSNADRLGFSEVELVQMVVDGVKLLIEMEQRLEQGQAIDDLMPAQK

SMILES | outcome | AC50
O=[N+]([O-])c1c(Cl)c(Cl)c(Cl)c(Cl)c1Cl | inactive | –
O=C(Nc1ccccc1)Nc1cnns1 | inactive | –
CNC(=O)Oc1cccc(N=CN(C)C)c1 | – | 0.67 µM (active)
O=[N+]([O-])/N=C1\NCCN1Cc1ccc(Cl)nc1 | – | 11.4 µM (active)
CCCN(CCOc1c(Cl)cc(Cl)cc1Cl)C(=O)n1ccnc1 | inactive | –

target: human Vascular Endothelial Growth Factor Receptor 3 (VEGFR3), FLT4 (gene 2324) (UniProt P35916); assay: NVS_ENZ_hVEGFR3: NovaScreen (NVS) Enzymatic Assay for human Vascular Endothelial Growth Factor Receptor 3 (VEGFR3) (AID 2283229)
In short: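 Chemicals first run in duplicate at 25 uM, with actives re-tested in concentration series to a top of 50 uM. Recombinant VEGFR3 activity measured after 1 h via fluorescence with mobility-shift product separation; inhibition fitted relative to DMSO.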

Chain of human Vascular Endothelial Growth Factor Receptor 3 (VEGFR3), FLT4 (gene 2324) (P35916 whole entry, looked up): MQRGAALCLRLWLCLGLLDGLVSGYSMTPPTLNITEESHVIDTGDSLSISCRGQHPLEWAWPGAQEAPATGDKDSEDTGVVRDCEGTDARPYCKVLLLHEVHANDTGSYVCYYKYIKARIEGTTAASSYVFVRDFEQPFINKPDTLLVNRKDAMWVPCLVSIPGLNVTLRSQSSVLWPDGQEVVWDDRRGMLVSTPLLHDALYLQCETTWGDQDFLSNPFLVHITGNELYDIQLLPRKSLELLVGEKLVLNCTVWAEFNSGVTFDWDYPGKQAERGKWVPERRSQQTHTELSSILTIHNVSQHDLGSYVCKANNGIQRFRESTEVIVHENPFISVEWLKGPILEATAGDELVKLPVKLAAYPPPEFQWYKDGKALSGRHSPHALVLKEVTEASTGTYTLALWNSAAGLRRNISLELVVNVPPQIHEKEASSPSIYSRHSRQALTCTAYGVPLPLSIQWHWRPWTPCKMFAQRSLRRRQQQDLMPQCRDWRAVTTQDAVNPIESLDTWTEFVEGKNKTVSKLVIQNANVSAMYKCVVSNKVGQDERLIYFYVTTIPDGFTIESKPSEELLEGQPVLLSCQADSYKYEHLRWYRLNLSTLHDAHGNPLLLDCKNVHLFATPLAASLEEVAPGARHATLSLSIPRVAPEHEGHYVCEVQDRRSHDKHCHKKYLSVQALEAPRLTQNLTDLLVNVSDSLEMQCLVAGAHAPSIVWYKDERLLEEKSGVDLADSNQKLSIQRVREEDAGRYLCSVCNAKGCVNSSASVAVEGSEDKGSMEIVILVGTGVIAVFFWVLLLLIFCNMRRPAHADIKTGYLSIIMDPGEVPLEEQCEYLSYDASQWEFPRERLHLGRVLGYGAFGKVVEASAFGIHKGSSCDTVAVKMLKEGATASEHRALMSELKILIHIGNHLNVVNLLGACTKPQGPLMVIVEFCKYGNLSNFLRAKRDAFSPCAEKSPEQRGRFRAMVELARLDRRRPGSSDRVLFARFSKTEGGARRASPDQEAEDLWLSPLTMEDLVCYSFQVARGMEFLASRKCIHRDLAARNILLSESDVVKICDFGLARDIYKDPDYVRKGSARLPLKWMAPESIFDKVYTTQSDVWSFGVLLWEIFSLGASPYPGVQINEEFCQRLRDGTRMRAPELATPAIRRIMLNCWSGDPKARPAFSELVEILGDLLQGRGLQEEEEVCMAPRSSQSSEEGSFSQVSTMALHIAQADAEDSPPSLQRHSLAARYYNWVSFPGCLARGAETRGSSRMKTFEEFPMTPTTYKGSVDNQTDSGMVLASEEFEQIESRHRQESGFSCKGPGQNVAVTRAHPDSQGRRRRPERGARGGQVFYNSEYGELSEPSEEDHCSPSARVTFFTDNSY

SMILES | outcome | AC50
CC(C)(C)C(O)C(Oc1ccc(Cl)cc1)n1cncn1 (stereo unspecified) | inactive | –
N#Cc1c(Cl)c(Cl)c(Cl)c(C#N)c1Cl | – | 38.7 µM (active)
Oc1cc(Cl)ccc1Oc1ccc(Cl)cc1Cl | inactive | –
O=S(=O)(O)C(F)(F)C(F)(F)C(F)(F)C(F)(F)C(F)(F)C(F)(F)C(F)(F)C(F)(F)F | – | 7.45 µM (active) and 9.17 µM (active)
COP(=S)(OC)Oc1ccc(SC)c(C)c1 | inactive | –

target: human Vascular Endothelial Growth Factor Receptor 2 (VEGFR2), KDR (gene 3791) (UniProt P35968); assay: NVS_ENZ_hVEGFR2: NovaScreen (NVS) Enzymatic Assay for human Vascular Endothelial Growth Factor Receptor 2 (VEGFR2) (AID 2283230)
In short: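 Cell-free recombinant VEGFR2 kinase, fluorescent substrate with electrophoretic mobility-shift separation; read 1 h after dosing. Screened at 25 uM in duplicate, hits to concentration-response up to 50 uM; loss-of-signal versus DMSO.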

Chain of human Vascular Endothelial Growth Factor Receptor 2 (VEGFR2), KDR (gene 3791) (P35968 whole entry, looked up): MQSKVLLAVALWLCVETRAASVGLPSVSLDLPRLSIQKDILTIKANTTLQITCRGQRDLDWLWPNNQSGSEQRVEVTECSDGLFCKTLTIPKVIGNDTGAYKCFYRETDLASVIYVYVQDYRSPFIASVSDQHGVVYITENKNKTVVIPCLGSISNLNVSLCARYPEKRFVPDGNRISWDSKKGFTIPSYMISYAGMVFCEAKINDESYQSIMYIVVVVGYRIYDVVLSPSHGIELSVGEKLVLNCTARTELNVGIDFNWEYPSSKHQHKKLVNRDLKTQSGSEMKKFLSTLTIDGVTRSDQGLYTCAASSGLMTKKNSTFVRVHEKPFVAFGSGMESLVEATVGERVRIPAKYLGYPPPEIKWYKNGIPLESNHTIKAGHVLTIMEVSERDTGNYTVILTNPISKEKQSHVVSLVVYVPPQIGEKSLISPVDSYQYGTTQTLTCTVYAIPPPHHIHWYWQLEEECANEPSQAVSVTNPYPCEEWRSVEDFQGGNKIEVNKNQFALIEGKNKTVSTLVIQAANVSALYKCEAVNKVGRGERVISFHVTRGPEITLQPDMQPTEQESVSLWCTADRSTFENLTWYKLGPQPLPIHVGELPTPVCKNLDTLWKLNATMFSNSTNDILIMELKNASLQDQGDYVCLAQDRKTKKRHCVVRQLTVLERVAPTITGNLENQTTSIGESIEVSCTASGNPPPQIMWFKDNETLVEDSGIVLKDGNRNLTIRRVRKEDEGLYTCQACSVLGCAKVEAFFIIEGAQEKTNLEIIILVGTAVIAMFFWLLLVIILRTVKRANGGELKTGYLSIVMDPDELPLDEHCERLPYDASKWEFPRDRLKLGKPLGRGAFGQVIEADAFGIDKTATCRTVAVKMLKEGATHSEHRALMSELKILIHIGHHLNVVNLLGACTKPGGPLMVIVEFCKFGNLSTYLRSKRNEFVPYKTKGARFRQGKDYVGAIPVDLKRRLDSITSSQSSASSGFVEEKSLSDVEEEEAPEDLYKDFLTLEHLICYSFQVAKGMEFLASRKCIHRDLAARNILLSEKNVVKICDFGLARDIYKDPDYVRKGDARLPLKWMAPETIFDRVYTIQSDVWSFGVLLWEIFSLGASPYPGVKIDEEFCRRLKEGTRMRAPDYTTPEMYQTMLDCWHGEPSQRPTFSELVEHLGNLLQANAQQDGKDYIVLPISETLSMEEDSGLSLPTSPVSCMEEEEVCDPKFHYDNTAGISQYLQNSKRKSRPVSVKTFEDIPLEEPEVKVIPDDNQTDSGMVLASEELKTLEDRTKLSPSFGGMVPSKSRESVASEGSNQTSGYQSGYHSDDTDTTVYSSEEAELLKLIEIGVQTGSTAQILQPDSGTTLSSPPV

SMILES | outcome | AC50
CC(C)(C)C(O)C(Oc1ccc(Cl)cc1)n1cncn1 (stereo unspecified) | inactive | –
N#Cc1c(Cl)c(Cl)c(Cl)c(C#N)c1Cl | inactive | –
Oc1cc(Cl)ccc1Oc1ccc(Cl)cc1Cl | inactive | –
O=S(=O)(O)C(F)(F)C(F)(F)C(F)(F)C(F)(F)C(F)(F)C(F)(F)C(F)(F)C(F)(F)F | – | 27.2 µM (active) and 43.1 µM (active)
CC[C@H](C)[C@H]1O[C@]2(C=C[C@@H]1C)C[C@@H]1C[C@@H](C/C=C(\C)[C@@H](O[C@H]3C[C@H](OC)[C@@H](O[C@H]4C[C@H](OC)[C@@H](O)[C@H](C)O4)[C@H](C)O3)[C@@H](C)/C=C/C=C3\CO[C@@H]4[C@H](O)C(C)=C[C@@H](C(=O)O1)[C@]34O)O2 (tested in a mixture with another compound) | inactive | –

target: sheep Cyclooxygenase-2 (Cox2), PTGS2 (gene 443460) (UniProt P79208); assay: NVS_ENZ_oCOX2: NovaScreen (NVS) Enzymatic Assay for sheep Cyclooxygenase-2 (Cox2) (AID 2283231)
In short: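 Enzyme from ovine placenta, cell-free; colorimetric absorbance read 0.66 hour after dosing, loss of signal vs DMSO. Screened in duplicate at 25 uM, then concentration-response up to 50 uM.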

Chain of sheep Cyclooxygenase-2 (Cox2), PTGS2 (gene 443460) (P79208 whole entry, looked up): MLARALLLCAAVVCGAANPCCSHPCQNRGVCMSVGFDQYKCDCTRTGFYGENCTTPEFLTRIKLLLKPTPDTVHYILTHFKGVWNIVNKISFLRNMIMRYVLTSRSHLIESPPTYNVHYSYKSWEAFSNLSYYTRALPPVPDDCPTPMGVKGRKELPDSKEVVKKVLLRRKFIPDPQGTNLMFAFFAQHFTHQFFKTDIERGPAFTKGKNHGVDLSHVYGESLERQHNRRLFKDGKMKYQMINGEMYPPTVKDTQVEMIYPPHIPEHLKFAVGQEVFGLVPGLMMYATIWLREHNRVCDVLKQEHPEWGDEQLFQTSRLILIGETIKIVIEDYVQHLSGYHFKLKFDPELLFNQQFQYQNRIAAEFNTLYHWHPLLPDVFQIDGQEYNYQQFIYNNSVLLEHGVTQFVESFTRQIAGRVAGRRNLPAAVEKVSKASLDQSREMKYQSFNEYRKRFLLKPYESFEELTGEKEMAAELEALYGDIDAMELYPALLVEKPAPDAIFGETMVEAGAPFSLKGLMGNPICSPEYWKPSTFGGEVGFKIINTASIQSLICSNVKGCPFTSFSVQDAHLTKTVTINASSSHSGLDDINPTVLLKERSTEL

SMILES | outcome | AC50
CCCN(CCC)c1c([N+](=O)[O-])cc(C(F)(F)F)cc1[N+](=O)[O-] | inactive | –
Oc1cc(Cl)ccc1Oc1ccc(Cl)cc1Cl | – | 18.6 µM (active)
C#CCN1C(=O)COc2cc(F)c(N3C(=O)C4=C(CCCC4)C3=O)cc21 | inactive | –
O=S(=O)(O)C(F)(F)C(F)(F)C(F)(F)C(F)(F)C(F)(F)C(F)(F)C(F)(F)C(F)(F)F | – | 9.06 µM (active)
CC[C@H](C)[C@H]1O[C@]2(C=C[C@@H]1C)C[C@@H]1C[C@@H](C/C=C(\C)[C@@H](O[C@H]3C[C@H](OC)[C@@H](O[C@H]4C[C@H](OC)[C@@H](O)[C@H](C)O4)[C@H](C)O3)[C@@H](C)/C=C/C=C3\CO[C@@H]4[C@H](O)C(C)=C[C@@H](C(=O)O1)[C@]34O)O2 (tested in a mixture with another compound) | – | 8.68 µM (active)

target: rat Acetylcholinesterase (AChE), Ache (gene 83817) (UniProt P37136); assay: NVS_ENZ_rAChE: NovaScreen (NVS) Enzymatic Assay for rat Acetylcholinesterase (AChE) (AID 2283233)
In short: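 Compounds first screened at 25 uM in duplicate, then those passing threshold tested in concentration series up to 50 uM, against AChE from rat brain membranes. Enzyme activity read by absorbance at 0.33 h; inhibition scored versus DMSO.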

Chain of rat Acetylcholinesterase (AChE), Ache (gene 83817) (P37136 whole entry, looked up): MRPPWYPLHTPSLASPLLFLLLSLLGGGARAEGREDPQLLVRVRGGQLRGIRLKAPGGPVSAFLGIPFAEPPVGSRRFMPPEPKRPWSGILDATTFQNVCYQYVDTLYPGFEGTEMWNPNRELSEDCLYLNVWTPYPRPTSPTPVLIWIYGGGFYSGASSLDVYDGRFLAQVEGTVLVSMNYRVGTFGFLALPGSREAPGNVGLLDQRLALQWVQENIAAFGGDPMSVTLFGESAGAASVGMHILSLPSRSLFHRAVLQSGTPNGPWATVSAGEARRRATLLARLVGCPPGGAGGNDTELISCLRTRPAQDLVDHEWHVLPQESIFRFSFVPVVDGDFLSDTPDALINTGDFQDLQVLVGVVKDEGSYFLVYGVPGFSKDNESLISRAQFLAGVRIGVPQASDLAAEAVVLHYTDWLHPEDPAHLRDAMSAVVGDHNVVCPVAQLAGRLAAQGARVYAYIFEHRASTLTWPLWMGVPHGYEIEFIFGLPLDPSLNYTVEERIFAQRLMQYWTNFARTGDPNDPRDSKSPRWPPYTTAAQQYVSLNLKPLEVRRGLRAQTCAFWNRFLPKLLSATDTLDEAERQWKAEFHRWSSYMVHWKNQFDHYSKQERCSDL

SMILES | outcome | AC50
N#Cc1c(Cl)c(Cl)c(Cl)c(C#N)c1Cl | inactive | –
O=C(Nc1ccccc1)Nc1cnns1 | inactive | –
CNC(=O)Oc1cccc(N=CN(C)C)c1 | – | 12 µM (active)
COP(=O)(OC)OC=C(Cl)Cl | – | 6.37 µM (active)
CC(C)N(C(=O)COc1nnc(C(F)(F)F)s1)c1ccc(F)cc1 | – | 14.2 µM (active)
COP(=S)(OC)Oc1ccc([N+](=O)[O-])cc1 | inactive | –
